# Assay results: paper PMC8384837, “Expanding the binding specificity for RNA recognition by a PUF domain”
# What was measured:
# Test in all cases: yeast three-hybrid, YBZ-1, SC-Leu-His + 0.5 mM 3-AT, 4 days
# Details in all cases: tags: N-Gal4 AD-HA kept; label: inside an RPR1-promoter hybrid RNA with tandem MS2 sites; ssRNA
# PUM1 PUF domain R5-GRR = PUM1 PUF domain R5-GRR (Homo sapiens, UniProt Q14671 828-1176, C1007G;Q1011R)
# Outline: (§1)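 Matching RNA elements and Pumilio-1 PUF domain libraries, randomized at the three base-contacting residues of every repeat, were co-expressed from a centromeric plasmid in strain YBZ-1 (LexA–MS2 coat fusion, HIS3 reporter). The repeat regions were PCR-amplified and Illumina-sequenced from cells grown four days on SC-Leu (input) or SC-Leu-His + 0.5 mM 3-AT (selection). The interaction score is the log change in variant frequency from input to selection. It is computed in log2, with a pseudocount of 1 for absent variants.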
# PUM1 PUF domain R3-VRD = PUM1 PUF domain R3-VRD (Homo sapiens, UniProt Q14671 828-1176, C935V;Q939D)
# Outline: as §1
# PUM1 PUF domain R8-KYW = PUM1 PUF domain R8-KYW (Homo sapiens, UniProt Q14671 828-1176, N1122K;Q1126W)
# Outline: as §1
# PUM1 PUF domain R4-GRS = PUM1 PUF domain R4-GRS (Homo sapiens, UniProt Q14671 828-1176, N971G;H972R;Q975S)
# Outline: as §1
# PUM1 PUF domain R5-WHS = PUM1 PUF domain R5-WHS (Homo sapiens, UniProt Q14671 828-1176, C1007W;R1008H;Q1011S)
# Outline: as §1
# PUM1 PUF domain R5-TVD = PUM1 PUF domain R5-TVD (Homo sapiens, UniProt Q14671 828-1176, C1007T;R1008V;Q1011D)
# Outline: as §1
# PUM1 PUF domain R3-FFV = PUM1 PUF domain R3-FFV (Homo sapiens, UniProt Q14671 828-1176, C935F;R936F;Q939V)
# Outline: as §1
# PUM1 PUF domain R4-QWP = PUM1 PUF domain R4-QWP (Homo sapiens, UniProt Q14671 828-1176, N971Q;H972W;Q975P)
# Outline: as §1
# PUM1 PUF domain R6-VYN = target: T1, PUM1 PUF domain R6-VYN (Homo sapiens, UniProt Q14671 828-1176, N1043V;Q1047N)
# T1 sequence: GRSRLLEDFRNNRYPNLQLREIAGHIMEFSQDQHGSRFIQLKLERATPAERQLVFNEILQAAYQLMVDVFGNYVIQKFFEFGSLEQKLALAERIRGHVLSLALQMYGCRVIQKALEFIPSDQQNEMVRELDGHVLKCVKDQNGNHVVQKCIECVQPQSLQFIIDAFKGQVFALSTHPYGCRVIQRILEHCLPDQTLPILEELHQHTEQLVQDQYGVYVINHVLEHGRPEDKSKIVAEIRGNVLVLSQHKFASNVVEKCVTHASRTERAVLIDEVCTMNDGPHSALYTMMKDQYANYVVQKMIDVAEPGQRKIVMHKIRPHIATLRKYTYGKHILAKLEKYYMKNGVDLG
# Outline: as §1
sequence,measurement,setting,value
GGCUAGAACUAGUGGAUCCCCCGGCGCCCGGCGGCUCGAGCCCGGGUAAGUGUAAAUAGUCUGCAUGCCGCCGGGCGCCAUGCCUGCAGGUCGACUCUAGAAAACAUG,binding signal,PUM1 PUF domain R5-GRR,0.47 log2 enrichment (interaction score)
same,binding signal,PUM1 PUF domain R3-VRD,4.68 log2 enrichment (interaction score)
same,binding signal,PUM1 PUF domain R8-KYW,5.55 log2 enrichment (interaction score)
same,binding signal,PUM1 PUF domain R4-GRS,4.09 log2 enrichment (interaction score)
same,binding signal,PUM1 PUF domain R5-WHS,1.16 log2 enrichment (interaction score)
same,binding signal,PUM1 PUF domain R5-TVD,0.28 log2 enrichment (interaction score)
GGCUAGAACUAGUGGAUCCCCCGGCGCCCGGCGGCUCGAGCCCGGGUAAGUGUAAGUAGUCUGCAUGCCGCCGGGCGCCAUGCCUGCAGGUCGACUCUAGAAAACAUG,binding signal,PUM1 PUF domain R3-FFV,6.72 log2 enrichment (interaction score)
GGCUAGAACUAGUGGAUCCCCCGGCGCCCGGCGGCUCGAGCCCGGGUAAGUGUAUAUAGUCUGCAUGCCGCCGGGCGCCAUGCCUGCAGGUCGACUCUAGAAAACAUG,binding signal,PUM1 PUF domain R4-QWP,5.65 log2 enrichment (interaction score)
same,binding signal,PUM1 PUF domain R4-GRS,2.08 log2 enrichment (interaction score)
GGCUAGAACUAGUGGAUCCCCCGGCGCCCGGCGGCUCGAGCCCGGGUAAGUGUCAAUAGUCUGCAUGCCGCCGGGCGCCAUGCCUGCAGGUCGACUCUAGAAAACAUG,binding signal,PUM1 PUF domain R5-GRR,5.4 log2 enrichment (interaction score)
same,binding signal,PUM1 PUF domain R5-TVD,3.26 log2 enrichment (interaction score)
GGCUAGAACUAGUGGAUCCCCCGGCGCCCGGCGGCUCGAGCCCGGGUAAGUGAAAAUAGUCUGCAUGCCGCCGGGCGCCAUGCCUGCAGGUCGACUCUAGAAAACAUG,binding signal,PUM1 PUF domain R6-VYN,6.4 log2 enrichment (interaction score)
